According to PubChem BioAssay (EPA / NIEHS):
Records with an inconclusive call do not appear. The source made the active and inactive calls. Rule for the calls: active = hit-call score of the fitted dose curve at least 0.9, where 1 is the maximum; inconclusive = response in the unintended direction; inactive = score below 0.9.

Each molecule was assayed against human Casein Kinase 1-delta (CK1D), CSNK1D (gene 1453) (UniProt P48730) (assay: NVS_ENZ_hCK1D: NovaScreen (NVS) Enzymatic Assay for human Casein Kinase 1-delta (CK1D) (AID 2283148)).
Summary of the method: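 Recombinant human CK1-delta, cell-free; fluorescent substrate with electrophoretic mobility-shift separation of product, read 1 h after dosing. Single 25 uM duplicate screen, then concentration-response up to 50 uM; loss of signal vs DMSO.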

Sequence of human Casein Kinase 1-delta (CK1D), CSNK1D (gene 1453) (P48730 whole entry, looked up): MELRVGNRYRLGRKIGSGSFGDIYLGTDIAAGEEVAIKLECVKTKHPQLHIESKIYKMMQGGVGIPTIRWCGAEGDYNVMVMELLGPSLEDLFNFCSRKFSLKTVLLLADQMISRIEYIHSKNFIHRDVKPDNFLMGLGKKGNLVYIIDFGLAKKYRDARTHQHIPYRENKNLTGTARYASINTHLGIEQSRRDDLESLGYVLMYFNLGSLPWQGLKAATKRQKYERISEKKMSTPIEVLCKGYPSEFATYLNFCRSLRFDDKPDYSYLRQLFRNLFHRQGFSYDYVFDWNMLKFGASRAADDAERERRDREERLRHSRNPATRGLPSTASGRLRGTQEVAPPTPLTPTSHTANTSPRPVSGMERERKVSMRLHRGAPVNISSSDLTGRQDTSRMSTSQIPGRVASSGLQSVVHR

Compound | outcome | AC50
O=C(O)c1ccccc1C(c1ccc(O)cc1)c1ccc(O)cc1 | inactive | –
O=c1c(-c2ccc(O)cc2)coc2cc(O)ccc12 | inactive | –
CCN(CC)CCNc1ccc(CNC=O)c2sc3ccc(OC)cc3c(=O)c12 | – | 6.5 µM (active)

Each molecule was assayed against human Dual Specificity Protein Phosphatase 3 (DUSP3), DUSP3 (gene 1845) (UniProt P51452) (assay: NVS_ENZ_hDUSP3: NovaScreen (NVS) Enzymatic Assay for human Dual Specificity Protein Phosphatase 3 (DUSP3) (AID 2283152);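 note: phosphatase activity of recombinant human DUSP3 on a fluorogenic substrate without cells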).
Summary of the method: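 Cell-free fluorescence-intensity enzyme activity assay with recombinant protein and substrate; loss of signal fitted relative to DMSO baseline. Primary screen in duplicate at 25 uM, actives then run in concentration series; measured 0 h after dosing.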

Sequence of human Dual Specificity Protein Phosphatase 3 (DUSP3), DUSP3 (gene 1845) (P51452 whole entry, looked up): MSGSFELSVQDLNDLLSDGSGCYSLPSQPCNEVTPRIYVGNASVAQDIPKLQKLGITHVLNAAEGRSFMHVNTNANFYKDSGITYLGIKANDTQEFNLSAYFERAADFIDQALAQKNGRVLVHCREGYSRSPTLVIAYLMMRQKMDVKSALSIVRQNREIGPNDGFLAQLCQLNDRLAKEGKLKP

Compound | AC50 | outcome
ClC1=C(Cl)C(Cl)(Cl)C(Cl)=C1Cl | 16.3 µM (active) | –
CCCCCCCCCCCCCCCS(=O)(=O)Oc1ccccc1 | – | inactive
CCCCC(CC)COC(=O)CCCCC(=O)OCC(CC)CCCC (configuration not stated) | – | inactive
CC(C)(C)CC(C)(C)c1ccc(O)c(-n2nc3ccccc3n2)c1 | 10.6 µM (active) | –

These molecules were tested against human Esterase Plasma (ES), BCHE (gene 590) (UniProt P06276) (assay: NVS_ENZ_hES: NovaScreen (NVS) Enzymatic Assay for human Esterase Plasma (ES) (AID 2283157)).
Summary of the method: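 Screening ran at 25 uM in duplicate, followed by singleton concentration series reaching 50 uM for actives. Human plasma protein, colorimetric detection, 0.25 h exposure, DMSO negative control.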

Sequence of human Esterase Plasma (ES), BCHE (gene 590) (P06276 whole entry, looked up): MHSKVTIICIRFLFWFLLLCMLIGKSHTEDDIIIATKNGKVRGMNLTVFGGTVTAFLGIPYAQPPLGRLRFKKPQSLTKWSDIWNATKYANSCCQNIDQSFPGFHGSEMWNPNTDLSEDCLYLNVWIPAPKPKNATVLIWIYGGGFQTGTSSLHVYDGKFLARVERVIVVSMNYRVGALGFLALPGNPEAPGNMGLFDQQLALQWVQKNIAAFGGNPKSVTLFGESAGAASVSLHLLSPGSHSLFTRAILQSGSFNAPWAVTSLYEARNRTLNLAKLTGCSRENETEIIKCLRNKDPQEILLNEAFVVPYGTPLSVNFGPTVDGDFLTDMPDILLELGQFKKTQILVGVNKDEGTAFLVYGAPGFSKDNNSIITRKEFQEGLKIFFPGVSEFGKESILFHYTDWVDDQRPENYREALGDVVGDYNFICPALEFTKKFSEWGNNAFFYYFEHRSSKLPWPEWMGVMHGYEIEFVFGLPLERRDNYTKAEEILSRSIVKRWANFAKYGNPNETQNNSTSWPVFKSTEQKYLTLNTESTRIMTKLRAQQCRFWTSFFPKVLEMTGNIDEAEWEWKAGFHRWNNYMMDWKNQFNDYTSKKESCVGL

Compound | outcome | AC50
CCCCC(CC)COC(=O)CCCCC(=O)OCc1ccccc1 (configuration not stated) | inactive | –
OC1CCC(C2CCCCC2)CC1 (configuration not stated) | inactive | –
CCN(CC)CCNc1ccc(CNC=O)c2sc3ccc(OC)cc3c(=O)c12 | – | 0.751 µM (active)

These molecules were tested against human Ephrin type-A Receptor 1 (EphA1), EPHA1 (gene 2041) (UniProt P21709) (assay: NVS_ENZ_hEphA1: NovaScreen (NVS) Enzymatic Assay for human Ephrin type-A Receptor 1 (EphA1) (AID 2283158);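 note: activity is signal loss versus DMSO meaning EphA1 kinase inhibition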).
Summary of the method: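 Fluorescent substrate conversion, resolved by mobility-shift separation, measured 1 hour post-dosing using recombinant enzyme; signal loss relative to DMSO baseline. Single-concentration duplicates at 25 uM preceded singleton concentration series topping at 50 uM.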

Sequence of human Ephrin type-A Receptor 1 (EphA1), EPHA1 (gene 2041) (P21709 whole entry, looked up): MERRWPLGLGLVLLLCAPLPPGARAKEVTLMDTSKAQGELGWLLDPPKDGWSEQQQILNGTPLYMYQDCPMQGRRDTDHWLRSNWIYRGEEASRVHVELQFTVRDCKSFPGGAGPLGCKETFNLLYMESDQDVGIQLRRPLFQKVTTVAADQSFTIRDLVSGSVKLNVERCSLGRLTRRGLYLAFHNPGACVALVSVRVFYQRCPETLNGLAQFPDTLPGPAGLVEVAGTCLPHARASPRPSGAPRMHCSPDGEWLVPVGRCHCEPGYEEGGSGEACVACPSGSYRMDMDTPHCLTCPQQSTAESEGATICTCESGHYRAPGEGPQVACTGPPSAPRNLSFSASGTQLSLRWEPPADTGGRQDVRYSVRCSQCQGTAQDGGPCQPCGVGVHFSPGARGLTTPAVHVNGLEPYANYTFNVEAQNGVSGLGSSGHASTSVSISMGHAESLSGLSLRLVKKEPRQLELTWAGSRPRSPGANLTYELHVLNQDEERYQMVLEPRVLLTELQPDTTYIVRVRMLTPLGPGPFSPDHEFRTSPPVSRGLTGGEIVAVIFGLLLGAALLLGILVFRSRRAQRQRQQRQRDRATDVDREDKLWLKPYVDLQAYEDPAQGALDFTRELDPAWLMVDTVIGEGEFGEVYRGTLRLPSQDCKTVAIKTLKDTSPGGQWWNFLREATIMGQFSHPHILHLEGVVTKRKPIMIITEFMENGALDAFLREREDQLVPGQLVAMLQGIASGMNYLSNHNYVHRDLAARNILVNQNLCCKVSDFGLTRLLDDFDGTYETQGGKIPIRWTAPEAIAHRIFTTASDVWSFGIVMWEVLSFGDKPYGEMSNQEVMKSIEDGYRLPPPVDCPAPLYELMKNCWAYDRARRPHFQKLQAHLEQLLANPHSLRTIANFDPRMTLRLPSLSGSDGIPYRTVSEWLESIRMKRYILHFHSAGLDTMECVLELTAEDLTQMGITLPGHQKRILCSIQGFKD

Compound | outcome
ClC1=C(Cl)C(Cl)(Cl)C(Cl)=C1Cl | inactive
COCC(C)O (configuration not stated) | inactive
C[C@@H]1C[C@H]2[C@@H]3CCC4=CC(=O)C=C[C@]4(C)[C@@]3(F)[C@@H](O)C[C@]2(C)[C@@]1(O)C(=O)COP(=O)(O)O | inactive
CCCCCCCCCCCCCC[N+](C)(C)C | inactive

What follows are molecules tested against Glycogen synthase kinase-3 beta (Homo sapiens) (UniProt P49841) (assay: NVS_ENZ_hGSK3b: NovaScreen (NVS) Enzymatic Assay for human Glycogen Synthase Kinase-3 beta (GSK3b) (AID 2283165)).
Summary of the method: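 Recombinant enzyme with specific fluorescent substrate, 1 h, product separated by electrophoretic mobility shift. Primary duplicate screen at 25 uM; actives (e.g. 30% inhibition) followed in singleton concentration-response to 50 uM. Signal loss fitted versus DMSO.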

Sequence of Glycogen synthase kinase-3 beta (Homo sapiens) (P49841 whole entry, looked up): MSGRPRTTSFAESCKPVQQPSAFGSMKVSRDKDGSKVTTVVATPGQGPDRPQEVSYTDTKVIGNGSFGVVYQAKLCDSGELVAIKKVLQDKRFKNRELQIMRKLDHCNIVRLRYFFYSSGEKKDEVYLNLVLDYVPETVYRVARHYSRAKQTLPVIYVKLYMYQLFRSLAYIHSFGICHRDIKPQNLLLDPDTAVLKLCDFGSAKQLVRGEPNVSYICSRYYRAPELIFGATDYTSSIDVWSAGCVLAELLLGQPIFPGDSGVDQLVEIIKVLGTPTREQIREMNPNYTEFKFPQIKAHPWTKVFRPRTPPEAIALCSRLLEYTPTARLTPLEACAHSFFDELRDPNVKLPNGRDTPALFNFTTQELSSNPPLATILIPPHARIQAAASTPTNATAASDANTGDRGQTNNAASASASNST

Compound | outcome
Oc1cccc(O)c1 | inactive
ClC1=C(Cl)C(Cl)(Cl)C(Cl)=C1Cl | inactive
CCOC(=O)CC(O)(CC(=O)OCC)C(=O)OCC | inactive
CC(C)(C)c1cc(C(C)(C)C)c(O)c(C(C)(C)C)c1 | inactive
CCCCCCCCC(=O)O | inactive
CC(C)(C)c1ccc(O)c(C(C)(C)C)c1 | inactive
O=c1c(-c2ccc(O)cc2)coc2cc(O)ccc12 | inactive
O=[N+]([O-])c1ccc(O)cc1 | inactive
